Experimental data as given in PubChem BioAssay AID1159580 (chemical genetic matrix, 2015).
The whole screen tested about 5,500 compounds, of which about 2,000 (36%) were called active. About 18% were inconclusive and are not listed. Cut-off read from the data, not from the text of the source: active = normalized growth mostly below about 0.91 (no sharp cut-off); inconclusive = no clear call, values can overlap the other calls; inactive = mostly above about 0.92. Some of the results follow.

Test: chemical genetic growth profiling, strain panel (AID 1159580);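 note: tested at 20 µM; growth read once vehicle control cultures reached saturation at 30 °C; 1 = growth at the plate median or of vehicle wells; lower values mean less growth of the strain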
Settings: S. cerevisiae deletion strains, growth OD

Measured: normalized growth

CC(=O)O[C@@H]1C[C@@]2(C)[C@H](c3ccoc3)C[C@H]3O[C@]32[C@]2(C)C(=O)C(O)=C3C(C)(C)C(=O)C=C[C@]3(C)C12 (stereo partly drawn)
active: locus YKR001C, strain vps1, stronger effect = lower value 0.812 | locus YLR039C, strain RIC1, stronger effect = lower value 0.513 | locus YLR221C, strain rsa3, stronger effect = lower value 0.863 | locus YLR262C, strain YPT6 (second series), stronger effect = lower value 0.669 | locus YLR262C, strain YPT6, stronger effect = lower value 0.483 | locus YLR268W, strain sec22, stronger effect = lower value 0.832 | locus YLR320W, strain mms22, stronger effect = lower value 0.816 | locus YLR371W, strain rom2, stronger effect = lower value 0.731 | locus YLR418C, strain cdc73, stronger effect = lower value 0.35 | locus YML032C, strain rad52, stronger effect = lower value 0.853 | locus YMR231W, strain pep5, stronger effect = lower value 0.927 | locus YNL071W, strain lat1, stronger effect = lower value 0.736 | locus YNL307C, strain MCK1, stronger effect = lower value 0.571 | locus YNR052C, strain pop2, stronger effect = lower value 0.882 | locus YOL147C, strain pex11, stronger effect = lower value 0.818 | locus YOR144C, strain elg1, stronger effect = lower value 0.864 | locus YOR184W, strain ser1, stronger effect = lower value 0.744 | locus YOR270C, strain vph1, stronger effect = lower value 0.776 | locus YPL051W, strain arl3, stronger effect = lower value 0.895 | locus YPR163C, strain tif3, stronger effect = lower value 0.757 | strain wtn01, stronger effect = lower value 0.864
inactive: locus YJL187C, strain SWE1 (second series), stronger effect = lower value 0.958 | locus YJL187C, strain SWE1, stronger effect = lower value 0.953 | locus YJR043C, strain POL32, stronger effect = lower value 0.97 | locus YJR066W, strain TOR1, stronger effect = lower value 0.888 | locus YKL009W, strain mrt4, stronger effect = lower value 0.94 | locus YKL068W, stronger effect = lower value 0.962 | locus YKL085W, strain MDH1 (second series), stronger effect = lower value 0.993 | locus YKL085W, strain MDH1, stronger effect = lower value 0.993 | locus YKL160W, strain elf1, stronger effect = lower value 0.969 | locus YKR026C, strain gcn3, stronger effect = lower value 0.965 | locus YKR091W, strain srl3, stronger effect = lower value 0.971 | locus YLL001W, strain dnm1, stronger effect = lower value 0.979 | locus YLL026W, stronger effect = lower value 0.96 | locus YLL041C, strain sdh2, stronger effect = lower value 0.976 | locus YLR027C, strain aat2, stronger effect = lower value 0.942 | locus YLR058C, strain SHM2, stronger effect = lower value 0.936 | locus YLR102C, strain apc9, stronger effect = lower value 0.958 | locus YLR113W, strain HOG1, stronger effect = lower value 0.911 | locus YLR258W, strain gsy2, stronger effect = lower value 0.948 | locus YLR342W, strain FKS1, stronger effect = lower value 0.921 | locus YLR357W, strain rsc2, stronger effect = lower value 1.03 | locus YLR370C, strain arc18, stronger effect = lower value 0.927 | locus YLR384C, strain iki3, stronger effect = lower value 0.956 | locus YML016C, strain PPZ1, stronger effect = lower value 0.946 | locus YML120C, strain ndi1, stronger effect = lower value 0.961 | locus YML124C, strain tub3, stronger effect = lower value 0.963 | locus YMR058W, strain fet3, stronger effect = lower value 0.937 | locus YMR078C, strain ctf18, stronger effect = lower value 0.925 | locus YMR125W, strain sto1, stronger effect = lower value 0.957 | locus YMR129W, stronger effect = lower value 0.977 | locus YMR205C, strain PFK2, stronger effect = lower value 0.886 | locus YMR223W, strain ubp8, stronger effect = lower value 0.922 | locus YMR307W, strain GAS1, stronger effect = lower value 0.61 | locus YNL067W, strain RPL9B, stronger effect = lower value 0.985 | locus YNL128W, strain TEP1, stronger effect = lower value 0.914 | locus YNL183C, strain NPR1, stronger effect = lower value 0.909 | locus YNL209W, strain ssb2, stronger effect = lower value 0.974 | locus YNL233W, strain BNI4, stronger effect = lower value 0.935 | locus YNL248C, strain rpa49, stronger effect = lower value 0.952 | locus YNL250W, strain rad50, stronger effect = lower value 1.02 | locus YNL271C, strain bni1, stronger effect = lower value 0.945 | locus YNL298W, strain CLA4, stronger effect = lower value 0.953 | locus YNL322C, strain KRE1 (second series), stronger effect = lower value 0.956 | locus YNR049C, strain mso1, stronger effect = lower value 0.959 | locus YOL006C, strain TOP1, stronger effect = lower value 0.771 | locus YOL012C, strain htz1 0.819 | locus YOR001W, strain rrp6, stronger effect = lower value 0.92 | locus YOR061W, strain CKA2, stronger effect = lower value 0.923 | locus YOR069W, strain VPS5, stronger effect = lower value 0.969 | locus YOR070C, strain gyp1, stronger effect = lower value 0.949 | locus YOR080W, strain dia2, stronger effect = lower value 0.965 | locus YOR083W, strain WHI5, stronger effect = lower value 0.976 | locus YOR106W, strain vam3, stronger effect = lower value 0.942 | locus YOR136W, strain idh2, stronger effect = lower value 0.941 | locus YOR231W, strain MKK1, stronger effect = lower value 0.918 | locus YOR265W, strain rbl2, stronger effect = lower value 0.963 | locus YOR290C, strain snf2, stronger effect = lower value 0.929 | locus YOR316C, strain cot1, stronger effect = lower value 0.962 | locus YPL055C, strain LGE1, stronger effect = lower value 0.803 | locus YPL078C, strain atp4, stronger effect = lower value 0.973 | locus YPL106C, strain sse1, stronger effect = lower value 0.974 | locus YPL240C, strain hsp82, stronger effect = lower value 0.956 | locus YPL241C, strain CIN2, stronger effect = lower value 0.966 | locus YPL256C, strain CLN2, stronger effect = lower value 0.91 | locus YPR119W, strain clb2, stronger effect = lower value 0.959 | locus YPR141C, strain kar3, stronger effect = lower value 0.957 | locus YPR167C, strain met16, stronger effect = lower value 0.945
